CYP2C9 act: activators of human CYP2C9; P11712; 1.4% of 96,000 active; recombinant CYP2C9, luciferin-H conversion, luminescence; active compounds read high; factor 1 = untreated enzyme, 0 = blocked; AID 1024; activation factor at 5 µM;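 active means activation factor of 2 or more for CYP2C9 at a 5 µM dose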;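 further: 0 = sulfaphenazole-blocked wells and 1 = vehicle-only wells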
D1 allo mod: allosteric modulators of human D1 dopamine receptor. B-score at 10 µM. 5.9% of 58,000 active. P21728. HEK293 D1, CRE-luciferase, dopamine EC30 potentiation; actives deviate in either direction. AID 641;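 active means luminescence count or its row- and column-corrected plate score outside the 99.7% band of the plate's sample wells, on either side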
CYP2C19 act: increases human CYP2C19 enzyme activity; AID 1025; activation factor at 5 µM; P33261; 96,000 tested, under 10 active; recombinant CYP2C19, luciferin-H EGE luminescence; active compounds read high; 0 = fully inhibited enzyme, 1 = untreated enzyme;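 active means activation factor of at least 2 at 5 µM in the primary screen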;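 further: 0 = wells with 2.5 mM tranylcypromine and 1 = vehicle-only wells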
Target sequence (P33261 whole entry, looked up): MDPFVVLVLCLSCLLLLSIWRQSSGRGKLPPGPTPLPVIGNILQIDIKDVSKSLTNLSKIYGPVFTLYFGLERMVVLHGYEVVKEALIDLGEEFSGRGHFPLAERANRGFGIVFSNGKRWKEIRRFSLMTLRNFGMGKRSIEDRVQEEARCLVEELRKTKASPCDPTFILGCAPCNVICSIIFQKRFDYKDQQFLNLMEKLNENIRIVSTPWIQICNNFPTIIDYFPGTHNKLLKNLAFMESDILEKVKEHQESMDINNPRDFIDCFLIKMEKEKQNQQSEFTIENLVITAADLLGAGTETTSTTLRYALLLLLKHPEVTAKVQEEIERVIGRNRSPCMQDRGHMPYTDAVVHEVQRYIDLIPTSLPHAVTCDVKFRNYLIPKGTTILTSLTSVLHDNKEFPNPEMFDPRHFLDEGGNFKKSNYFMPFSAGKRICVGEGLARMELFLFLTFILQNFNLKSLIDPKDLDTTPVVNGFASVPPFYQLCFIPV
CYP2C9 inh: blocks human cytochrome P450 2C9 | CYP2C9 Supersomes, luciferin-H conversion, luminescence | 20% of 96,000 active | inhibition, % at 5 µM;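 active means blocking of liver enzyme CYP2C9 beyond about 50% at 5 µM, limit read from the data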
DAT uptake mod: human DAT dopamine uptake with cocaine, either direction | Q01959 | B-score at 10 µM | LLC-PK1 hDAT cells, [14C]-dopamine uptake with cocaine IC80; actives deviate in either direction | 1.3% of 110,000 active;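 active means Z score or B-score, a plate-position-corrected score, falls beyond the plate's 99.7% confidence bounds, in either direction; inactive means both scores lie inside the 99.7% bounds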;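 further: scored against the spread of the other compound wells on the same plate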
CYP2C19 inh: inhibitors of human CYP2C19. inhibition, % at 5 µM. 21% of 96,000 active. CYP2C19 Supersomes, luciferin-H EGE luminescence, 30 min. P33261;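 active means CYP2C19 inhibition above a set limit at 5 µM in the primary screen, cut at about 50% in these data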;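 further: plate controls were negative control wells for no effect and 2.5 mM tranylcypromine positive control for full effect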
Starred values were filed as active, the others as inactive; . = no result shown. The list is not random: actives were taken first. Their share in the collection is about 28%.

SMILES	CYP2C9 act	D1 allo mod	CYP2C19 act	CYP2C9 inh	DAT uptake mod	CYP2C19 inh
CCn1ccc2cc(OC)ccc2c1=S	1.1	.	0.8	-6	-1.6	16
COc1ccc(-c2nc3c(c(=O)n(C)c(=O)n3C)n2CC2CC(c3ccccc3)=NO2)cc1OC (stereo not drawn)	.	1.4	.	.	2.2	.
CC(C)OCCCN1CN(S(=O)(=O)c2ccc(Cl)cc2)c2nc3ccccc3nc21	0.7	.	0.6	28	-1.4	38
C/C(Nc1cccc(F)c1)=C(/C#N)C(N)=O	0.3	-1.1	0.7	68*	-0.62	28
COc1ccc(N2CCN(C(=O)CCCn3c(=O)[nH]c4cc(Cl)ccc4c3=O)CC2)cc1	0.5	.	0.7	53*	0.073	29
CCOC(=O)CSc1nnc(CNC(=O)c2ccc(OC)c(OC)c2)n1C	1.2	-0.3	1.2	-19	0.023	-20
CCCNc1nc(C)nc2c1cnn2CCc1ccccc1	0.8	.	0.1	15	-0.91	89*
O=C(CCn1c(=O)oc2ccccc21)Nc1ccccc1	1.1	-0.23	0.4	-6	0.3	61*
CCn1cc(C(=O)NCCCOC)c(=O)c2cc(S(=O)(=O)N(C)C3CCCCC3)ccc21	0.2	2.8	0.7	76*	2.5	26
O=S(=O)(c1ccc(-c2nc3ccccc3s2)cc1)N1CCCC1	0.2	.	0.9	77*	-0.25	13
Cc1ccc(-c2onc3ccc(C=O)cc23)cc1	0.8	.	0.7	25	-0.16	25
COc1ccccc1CNC(=O)c1cc2c(C)nn(Cc3ccc(F)cc3)c2s1	0.2	.	0.6	78*	2.1	38
CCOc1cc(N2CCOCC2)c(OCC)cc1NC(=O)C(NC(=O)c1ccco1)C(C)C (stereo not drawn)	1	0.29	0.9	-2	-0.11	10
Cc1cc(C)c(S(=O)(=O)N2CCN(c3ccc([N+](=O)[O-])c(NCC4CCCO4)c3)CC2)c(C)c1 (stereo not drawn)	0.4	.	0.6	56*	-0.22	36
O=c1ccc(/C=C/c2ccccc2)nn1Cc1ccc(Cl)cc1Cl	0.6	.	0.7	42	0.049	27
Cc1ccc(NS(=O)(=O)c2ccc(C)c(C(=O)N3CCN(C)CC3)c2)cc1	1	-0.27	0.9	1	-0.074	14
CCO[C@H]1OC(C(=O)NCc2nc3ccccc3[nH]2)=C[C@@H](c2ccc3c(c2)OCO3)[C@@H]1CCCO	.	.	.	.	2.7*	.
Cc1ccc(S(=O)(=O)N(CCC(=O)O)Cc2ccc(Cl)cc2)cc1	0.5	.	0.6	54*	0.26	37
O=C(O)CCCC(=O)Nc1ccccc1C(=O)O	1.1	0.007	1.2	-8	-0.73	-16
CCCOc1ccc(C(=O)N2CCN(c3ccc(N)cc3Cl)CC2)cc1	0.2	0.67	0.2	80*	0.94	84*
Cc1cc(C)n(CC(O)Cn2c3ccccc3c3ccccc32)c(=O)n1 (stereo not drawn)	0.3	0.064	0.2	72*	-0.43	84*
CC(C)[C@H](NC(=O)c1ccccc1)C(=O)OCC(=O)N1CCc2ccccc2C1	1.3	.	1.1	-33	-0.0093	-12
O=C(C/C=N/OCc1ccccc1F)c1cnc(-c2ccc(Cl)cc2)s1	0.5	.	0	49	0.14	96*
CC(=O)N1CCN=C1SCc1ccccc1F	1.1	0.068	0.8	-6	-0.77	22
COc1ccc(NC(=O)CSc2nc3ccccc3c(=O)n2CCNC(C)=O)c(OC)c1	0.5	0.018	0.5	51*	0.13	48
SMILES	CYP2C9 act	D1 allo mod	CYP2C19 act	CYP2C9 inh	DAT uptake mod	CYP2C19 inh
COc1cc(CNc2ccc3[nH]c(=O)[nH]c3c2)cc(Cl)c1OCC(=O)NC(C)(C)C	0.3	1	0.2	71*	0.17	81*
O=S(=O)(NCCOC12CC3CC(CC(C3)C1)C2)c1cccc2nsnc12	1.3	1.1	0	-31	0.18	97*
O=C(Nc1cccc2nsnc12)c1ccc(F)cc1	0.9	0.16	0.7	9	-0.74	26
CC1=C(C)SC(=C(C#N)c2nnc(N3CCOCC3)n2-c2ccccc2)S1	1.2	0.45	1.2	-20	0.92	-17
Cc1cccc(Cn2cc(SCC(=O)Nc3nccs3)c3ccccc32)c1	0.4	.	1.1	60*	-1.5	-14
O=C(NCCCN=C1NS(=O)(=O)c2ccccc21)c1ccc(S(=O)(=O)N2CCOCC2)cc1	0.8	.	1.1	19	-0.93	-9
Nc1ccccc1-c1nnc(-c2ccc(-c3ccccc3)cc2)o1	0.6	.	0.8	40	.	20
Cc1ccc2c(c1)NC(=O)C(CC(=O)NCCCN1CCCC1)O2 (stereo not drawn)	1	0.16	1	4	-0.0025	-2
CC1=C(CC(=O)c2ccc(Cl)cc2)C(=O)c2ccccc2C1=O	0.6	.	0.5	44	0.54	51*
Cc1ccc(C)c(NS(=O)(=O)c2cc(C(=O)Nc3cccc(N(C)S(C)(=O)=O)c3)ccc2C)c1	0.2	.	0.8	79*	1.1	24
O=C(NC1CCCCC1)C1CCN(S(=O)(=O)c2cccc3cccnc23)CC1	3.4*	.	0.4	-242	-0.84	55*
O=C(O)Cc1c[nH]c2cccc(O)c12	.	.	.	.	0.42	.
CCOC(=O)c1c(NC(=O)CSc2nnc(C)s2)sc2c1CCC(C)C2 (stereo not drawn)	.	.	.	.	-0.25	.
CCCC(c1nnnn1CCc1ccccc1)N1CCN(C(=O)c2ccco2)CC1 (stereo not drawn)	0.8	1.1	0.9	24	0.43	14
COc1ccc(CN(C2CCCC2)S(=O)(=O)c2ccc(-n3cnnn3)cc2)cc1	0.5	.	0.7	46	-0.075	34
CN(c1ccccc1)S(=O)(=O)c1ccc(NC(=S)Nc2ccccc2)cc1	0.4	.	0.8	60*	0.46	17
CCn1c(SCc2nc(-c3cccs3)no2)nnc1-c1c[nH]c2ccccc12	0.4	-0.75	0.9	57*	0.1	15
CCC(=O)Nc1cccc(C(=O)c2ccccc2)c1	1.1	-0.12	0.2	-7	0.41	77*
Cc1ccc(C(=O)CCCn2nnc(-c3cccnc3)n2)cc1C	0.4	.	0.2	55*	0.73	80*
CC(NS(=O)(=O)c1ccccc1)C(c1cccs1)N1CCOCC1 (stereo not drawn)	.	.	.	.	0.097	.
O=C(Cc1cccs1)N1CCCC(c2nc3c(nnn3Cc3cccc(Cl)c3)c(=O)[nH]2)C1 (stereo not drawn)	0	0.7	0.3	96*	2.3*	66*
COC(=O)c1[nH]c2cccc(OC)c2c1NC(=O)CN1CC2(C)CC1CC(C)(C)C2 (stereo not drawn)	1	1	1	-1	1.1	2
Cc1ccc(S(=O)(=O)N(CC(=O)N2CCCCC2)c2cccc(C)c2)cc1	.	.	.	.	1.3	.
Cc1ccccc1C(=O)/C=C1/c2ccccc2CC(C)(C)N1C	0.4	.	0.6	58*	-0.21	41
Cc1ccc(CN(C(=O)Cn2nnc3ccccc32)C(C(=O)NCc2ccco2)c2cccs2)cc1 (stereo not drawn)	0.6	0.45	0.3	40	-0.39	73*
Cc1ccc(-c2cc(C(=O)NCc3cnn(C)c3C)c3cc(Br)ccc3n2)cc1	0.4	.	0.9	63*	0.18	13

Screens deposited in PubChem BioAssay by several laboratories.
